# Measured values taken from PubChem BioAssay AID488837 (National Center for Advancing Translational Sciences (NCATS), 2010).
# Among all 330,000 compounds or so, about 20 (0.006%) were called active. Where a call stands in place of a potency, no number is given. Not shown: some 1% with an inconclusive outcome. The sample as a whole holds a higher share of actives than the screen did. Values without a mark were called inactive. Calls follow the shape of the dose curve; as a rule, active = well fitted inhibition curve with a large enough effect; inconclusive = small, poorly fitted or top-dose-only effect, or effect the other way; inactive = flat fitted curve, though single readings scatter.
# Molecular target: Protein phosphatase EYA2 (Homo sapiens) (UniProt O00167)
# Assay: qHTS Assay for Inhibitors of the Phosphatase Activity of Eya2
# Settings: recombinant Eya2, OMFP fluorescence dephosphorylation (OMFP is methylfluorescein phosphate); series mostly up to 76.9 µM
# Source text: The Eya family of proteins are essential co-activators of the Six1 transcription factor. Six1 is a developmental gene that is abnormally re-expressed in a large percentage of breast cancers. This over-expression plays a causal role in the initiation and metastatic development of breast cancers. The Eya family of proteins was also found to contain a unique HAD phosphatase domain with protein tyrosine phosphatase activity which can potentially play a role in Six1-mediated breast tumorigenesis. […] We have developed and optimized a 1536 well fluorescence-based HTS assay targeting the phosphatase activity of Eya2. Inhibitors found against Eya2 could serve as potential therapeutic tools to inhibit Six1-mediated breast tumorigenesis and to increase the efficiency of radiation and certain chemo therapy. These inhibitors could also be used as chemical probes to study the function of Eya2's phosphatase activity and its role in Six1-mediated breast tumorigenesis.
# The Eya2 enzyme was kindly provided by the laboratory of Dr. Rui Zhao. The 3-O-methyl-fluorescein phosphate (OMFP) substrate and all buffer reagents were purchased from Sigma Aldrich. qHTS Assay Setup: 1. Buffer- 50 mM HEPES pH 7.5, 50 mM NaCl, 5 uM MgCl2, 0.05% BSA, 1 mM DTT. 2. OMFP Stock- 10 mM solution prepared in 100% DMSO and stored in single use aliquots at -20C. Assay Procedure- 1. Dispense 1.5 ul per well of Eya2 at 0.2 uM in black medium binding 1536 well Greiner plate 2. Transfer 23 nl of compound and control compound (EGTA) to plate 3. Incubate at ambient for 10 minutes 4. Dispense 1.5 ul per well of OMFP at 50 uM 5. Incubate at ambient for 10 minutes 6. Read on ViewLux using Excitation = 485 nm, Emission = 525 nm
# Potency is read from the fitted curve at half-maximal effect.
# Protein phosphatase EYA2 (Homo sapiens), sequence (O00167 whole entry, looked up): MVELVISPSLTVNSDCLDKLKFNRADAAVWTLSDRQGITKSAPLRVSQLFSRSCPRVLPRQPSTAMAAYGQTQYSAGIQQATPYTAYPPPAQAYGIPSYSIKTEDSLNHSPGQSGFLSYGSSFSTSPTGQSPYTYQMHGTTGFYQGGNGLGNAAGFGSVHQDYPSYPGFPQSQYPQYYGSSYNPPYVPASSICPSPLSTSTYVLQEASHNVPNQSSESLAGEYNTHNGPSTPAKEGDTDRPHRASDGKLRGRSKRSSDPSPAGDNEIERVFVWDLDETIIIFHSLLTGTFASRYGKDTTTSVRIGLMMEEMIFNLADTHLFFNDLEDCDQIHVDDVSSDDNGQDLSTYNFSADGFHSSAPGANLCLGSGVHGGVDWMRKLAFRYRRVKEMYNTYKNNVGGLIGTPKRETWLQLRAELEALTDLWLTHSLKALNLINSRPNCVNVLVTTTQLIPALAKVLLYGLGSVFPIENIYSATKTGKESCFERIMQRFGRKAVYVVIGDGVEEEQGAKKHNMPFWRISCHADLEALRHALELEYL
Compound,"activity, negative = inhibition",Potency
CCC(CC)C(=O)Nc1ccc(S(=O)(=O)Nc2nccs2)cc1,inactive,
CCCCn1c(N)c(N(CC(C)C)C(=O)c2ccc(Br)o2)c(=O)[nH]c1=O,inactive,
COc1ccc(CCNc2ncnc3c2nnn3Cc2ccccc2)cc1,inactive,
CCOc1ccc(NC(=O)C(C)N2C(=O)c3ccccc3C2=O)cc1 (stereo not given),inactive,
CCOc1ccc(CCNC(=O)COC(=O)c2ccc(F)c(S(=O)(=O)N3CCOCC3)c2)cc1OCC,inactive,
CC(C)CCNC(=O)CCNS(=O)(=O)c1ccc(Cl)cc1,inactive,
N=c1ccn(CC(=O)NC(N)=O)c2ccccc12,inactive,
O=C1OCCN1C(=O)[C@H]1[C@H](c2ccc(F)cc2)C(c2ccccc2)=NN1c1ccc(Br)cc1,inactive,
NC(=O)C1CCCN(CC(=O)N2CCN(c3ccccc3)CC2)C1 (stereo not given),inactive,
CC1CC(C)CN(CCCNC(=O)Cn2ncc3c([nH]c4ccccc43)c2=O)C1 (stereo not given),inactive,
O=S(=O)(c1ccc(Cl)cc1)c1nc(-c2ccccc2F)oc1NCCN1CCOCC1,inactive,
CC1=CCC2C(=O)N(c3cccc(C(=O)NC(C)c4ccccc4)c3)C(=O)C2C1 (stereo not given),inactive,
CCOc1ncccc1C(=O)NNC(=O)c1cccc(S(=O)(=O)Nc2ccccc2OC)c1,inactive,
Cc1cc(C)c(C)c(S(=O)(=O)N[C@@H](C)C(=O)OC(C)C(=O)NC(N)=O)c1C (stereo not given in full),inactive,
Nc1ncnc2c1c(I)cn2[C@@H]1C[C@H](N)[C@@H](O)[C@H]1O,inactive,
C=CCOc1ccc(C(=O)Nc2ccccc2C(=O)N2CCCC2)cc1,inactive,
CC(=O)/C(C)=N/O,inactive,
O=S(=O)(Nc1ccc2nc(-c3ccco3)[nH]c2c1)c1ccccc1,inactive,
CCc1cc(C(=O)OC)c(NC(=O)CC2Sc3ccc(C(F)(F)F)cc3NC2=O)s1 (stereo not given),inactive,
CN(C)N(C)C(=O)C(O)(c1ccccc1)c1ccccc1,inactive,
COc1ccc2c(C)cc3nnnn3c2c1,inactive,
COc1ccc(-n2nc3c(c2NC(=O)c2ccc(N4C(=O)CCC4=O)cc2)CSC3)cc1,inactive,
Cc1ccccc1-n1nnnc1SCCCC(=O)c1ccc(F)cc1,inactive,
CCN(CC)P(=O)(C(NC(=O)OC)C(F)(F)C(F)(F)C(F)(F)C(F)F)N(CC)CC (stereo not given),-3.75% [at 15.4 µM],
N#C/C(=C\N1CCOCC1)S(=O)(=O)c1ccc(Cl)cc1,inactive,

Compound,"activity, negative = inhibition",Potency
COc1ccc(C(C(=O)NC2CCCC2)N(CCCO)C(=O)Cn2nnc(-c3ccc(C)o3)n2)cc1 (stereo not given),inactive,
CCCCOC(=O)Nc1nccs1,inactive,
CN1CCN(C(=O)c2ccccc2NC(=O)COc2ccccc2Cl)CC1,inactive,
O=S(=O)(Nc1ccccc1Cl)c1cccc2nsnc12,inactive,
CC1CC2C3CCC4=CC(=O)C=C[C@]4(C)[C@@]3(F)[C@@H](O)C[C@]2(C)[C@@]1(O)C(=O)CO (stereo not given in full),inactive,
CCc1cccc(C)c1N1C(=O)CN(Cc2ccccc2)C1=S,inactive,
C#CCOCCOCCOCCNc1nc(N2CCN(C(=O)CCCCCCCCCCNC(=O)Cn3cc(CCCCCN)nn3)CC2)nc(N2CCN(C(=O)CCCCCCCCCCNC(=O)[C@H](CO)n3cc(CCCSC)nn3)CC2)n1,inactive,
COc1ccc(COC(=O)c2ccc(Cl)c(S(=O)(=O)N3CCOCC3)c2)cc1F,inactive,
CCC1Sc2ccc(S(=O)(=O)CCC(=O)NCc3cccs3)cc2NC1=O (stereo not given),inactive,
COc1ccc(C(=O)N(CCN2CCOCC2)CC(=O)NC2CCCC2)cc1OC,inactive,
CC(C)(C)c1cc2cccnc2n1Cc1ccccc1,inactive,
Cc1ccc(S(=O)(=O)N2CCC(Oc3ccc(-n4cnnn4)cc3)CC2)cc1,inactive,
COCc1cc(=O)[nH]c(SC)n1,inactive,
CN(C)C(=O)CCc1ccc2c3c([nH]c2c1)[C@]1(C)[C@@H](C(=O)N2CCOCC2)C[C@H](CC(=O)NCCc2ccccn2)C(=O)N1CC3,inactive,
O=C(Nc1cc(S(=O)(=O)N2CCOCC2)ccc1OCC(F)(F)F)c1ccc(N2CCCC2=O)cc1,inactive,
Nc1ccc(Nc2cc(O)c3ncccc3c2)cc1,inactive,
CSc1cccc(NC(=O)CN2C(=O)COc3ccc(S(=O)(=O)N4CCOCC4)cc32)c1,inactive,
O=C(NCc1ccccc1Cl)C(=O)NCC1CCCN1S(=O)(=O)c1cccs1 (stereo not given),inactive,
CCCOc1cccc(C(=O)Nc2ccccc2C(=O)N2CCN(C)CC2)c1,inactive,
O=C(CCc1nnc2ccc(NCCCN3CCCC3=O)nn12)NCc1ccccc1Cl,inactive,
O=C(c1ccc(Cl)cc1)N1N=C(c2ccccn2)CC1(O)C(F)(F)F (stereo not given),inactive,
CC(=O)N1CCN(c2ccccc2NC(=S)NC(=O)c2cc3ccccc3o2)CC1,inactive,
COc1ccc(S(=O)(=O)N2CCN(C(=O)N(C)C)C2C)cc1 (stereo not given),inactive,
Cc1cccc(C)c1NC(=S)N1CCCCCC1,inactive,
CN(c1ccc(OCC(=O)OCC(=O)Nc2cccc([N+](=O)[O-])c2)cc1)S(=O)(=O)c1ccc(F)cc1,inactive,

Compound,"activity, negative = inhibition",Potency
COc1ccc(OC)c2c1sc(=NC(=O)CN1C(=O)CCC1=O)n2C,inactive,
CCC1(C)CC(=O)NC1=O (stereo not given),inactive,
O=C(NCc1cccnc1)c1ccc(CS(=O)(=O)c2ccc(Br)cc2)o1,inactive,
COc1ccc(C2OC(=O)CC2C(=O)NC(C)C)cc1 (stereo not given),inactive,
CCn1cc(CN2CCC(n3nccc3NC(=O)CCCc3ccccc3)CC2)c(C)n1,inactive,
C#CCOCCOCCOCCNc1nc(N2CCN(C(=O)CCCCCCCCCCNC(=O)[C@H](CCCCN)n3cc(C)nn3)CC2)nc(N2CCN(C(=O)CCCCCCCCCCNC(=O)[C@H](CO)n3cc(CCCSC)nn3)CC2)n1,inactive,
Cc1ccc(S(=O)(=O)N(CC(=O)N/N=C/c2ccc(F)cc2)c2cccc3cccnc23)cc1,inactive,
Cc1cccc(Nc2nnc(SCC(=O)c3c(N)n(C4CC4)c(=O)[nH]c3=O)s2)c1C,inactive,
O=C(NCc1cc(C(F)(F)F)cc(C(F)(F)F)c1)C1CC(c2cccc(F)c2)=NO1 (stereo not given),inactive,
Cc1ccc(NC(=O)CCNC(=O)c2ccc([N+](=O)[O-])cc2)cc1S(=O)(=O)N1CCOCC1,inactive,
CCN(CC)c1ccc(S(=O)(=O)N2CCOCC2)cc1NC(=O)CSc1cccc[n+]1[O-],inactive,
Cn1c2ccc(F)cc2c2nnc(NN)nc21,inactive,
CC1CCN(S(=O)(=O)c2ccc3[nH]c(=O)ccc3c2)CC1,inactive,
COc1ccc(OCCCC(=O)Nc2cccc(S(=O)(=O)N3CCCCCC3)c2)cc1,inactive,
C=CCC[C@@H](Cc1ccc(F)cc1)C(=O)OC[C@H](Cc1c[nH]c2ccccc12)NC(=O)[C@@H](CC=C)CC(=O)N(CCO)Cc1ccccc1,inactive,
Cc1cc(C(=O)Nc2ccc(C)c(S(=O)(=O)N3CCOCC3)c2)c2ccccc2n1,inactive,
COc1ccc(S(=O)(=O)N2CCCC(C(=O)NCCCn3ccnc3)C2)cc1OC (stereo not given),inactive,
O=C(O)C1CCC(CNS(=O)(=O)c2ccc(Br)cc2)CC1 (stereo not given),inactive,
COc1ccc(NC(=O)C/C(C)=N/NC(=O)c2cnccn2)cc1Cl,inactive,
C#CCOCCOCCOCCNc1nc(N2CCN(C(=O)CCCCCCCCCCNC(=O)[C@H]([C@@H](C)CC)n3cc(CCCCN=C(N)N)nn3)CC2)nc(N2CCN(C(=O)CCCCCCCCCCNC(=O)[C@H](CO)n3cc(CCCSC)nn3)CC2)n1,,31.6 µM (active)
CC(C)=CCN1CCN(Cc2ccc(Oc3ncccn3)cc2)CC1CCO (stereo not given),inactive,
CC(=O)NCCC(=O)Nc1cc(S(=O)(=O)N2CCCCC2)ccc1Oc1cccc(C)c1,inactive,
Cc1cc(C)nc(SC2CCCCC2NS(=O)(=O)c2ccc(Cl)cc2)n1 (stereo not given),inactive,
CN(C(=O)CSc1nnc(-c2n[nH]c3ccccc23)o1)c1ccccc1,inactive,
COc1cc(C)c(S(=O)(=O)N2CCOCC2)c(C)c1C,inactive,

Compound,"activity, negative = inhibition",Potency
NC(=O)Cn1nc([N+](=O)[O-])nc1Oc1ccc(Br)cc1,inactive,
CCOC(=O)c1c(CNCc2ccccc2F)c2sc(C)cc2n1C,inactive,
O=C(CCC(=O)OCc1cccc(C(=O)Oc2ccccc2)c1)Nc1cccc2ccccc12,inactive,
COc1ccc(C(C#N)Nc2ccc(C)cc2)cc1 (stereo not given),inactive,
CC(C)c1nnc(NC(=O)C2CC(=O)N(CCc3ccc(F)cc3)C2)s1 (stereo not given),inactive,
O=C(CNC(=O)OCc1ccccc1)Oc1cc2oc(=O)cc(-c3ccccc3)c2cc1Cl,inactive,
CC1(C)CC(O)C(CCC(O)c2ccccc2)C(C)(C)N1 (stereo not given),inactive,
O=C(NC1CCCC1)C(c1ccco1)N(C(=O)c1ccco1)c1ccc(F)cc1 (stereo not given),inactive,
CC(C)NC(=O)NCCCCCCS(C)=O (stereo not given),inactive,
CCOc1ccc(CCNC(=O)CN2C(=O)NC3(CCc4ccccc43)C2=O)cc1OCC (stereo not given),inactive,
CN(C)/C(CN1CCCCC1)=C1\N=C(c2ccccc2)OC1=O,inactive,
O=C(CSc1ccccc1F)NC1CCS(=O)(=O)C1 (stereo not given),inactive,
N#Cc1cccc(OC(=O)c2ccc3c(=O)n4c(nc3c2)CCC4)c1,inactive,
COc1ccc(C(=O)OCc2cc(=O)n3ccsc3n2)cc1F,inactive,
COC(=O)N1CN(C(=O)OC)CN(C(=O)OC)C1,inactive,
O=C(O)c1cscn1,inactive,
CCCN1Cc2cccc(C(=O)Nc3ccc(S(=O)(=O)N4CCCCCC4)cc3)c2C1=O,inactive,
Cc1ccc(-n2cc(CN(C)Cc3nccn3C)c(-c3cccc(C)c3)n2)cc1,inactive,
O=C1CCC([N+](=O)[O-])C(c2ccccc2Br)N1 (stereo not given),inactive,
CN(C)CCOc1cccc(Br)c1,inactive,
Cc1noc(NS(=O)(=O)c2ccc(NC(=O)c3oc4ccc(F)cc4c3C)cc2)c1C,inactive,
Cc1ccc(O)c(-c2cc(C(=O)Nc3c(C)n(C)n(-c4ccccc4)c3=O)[nH]n2)c1,inactive,
COc1ccc(CCc2nnc(CCC(=O)NCc3cnn(-c4ccccc4C)c3)o2)cc1,inactive,
N#CC1=C(N)N(c2ccc(F)cc2)C(=O)C1,inactive,
O=C(NCCCCO)C(F)(F)C(F)(F)C(F)(F)C(=O)NCCCCO,inactive,
